Laboratory results from PubChem BioAssay AID1259313 (Sanford-Burnham Center for Chemical Genomics, 2017).
The whole screen tested about 340,000 compounds, of which about 8,500 (2.5%) were called active. The sample as a whole holds a higher share of actives than the screen did. Values without a mark were called inactive.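 Rule for the calls: active = melting temperature shift of at least 10% of the positive control shift, at one fixed dose; inactive = the rest.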

System: Glutamate receptor ionotropic, NMDA 3A (GRIN3A) ligand-binding domain
Assay: binders of NR3A ligand-binding domain, primary screen, biophysical, differential scanning fluorimetry, uHTS (AID 1259313)
Settings: NR3A LBD differential scanning fluorimetry, at 25 µM, stronger effect = higher value, 0% = protein alone, 100% = glycine-bound protein

Going from `CCOC(=O)C(=Cc1ccccc1OC)C(=O)OCC` to `CCOC(=O)C1=C(C)c2ccccc2OC1C(=O)OCC` (configuration not stated), the Tm shift relative to glycine control rises from 0.09% to 0.67%.

Going from `COC(=O)Cn1cnc2scc(-c3ccc(C)c(C)c3)c2c1=O` to `Cc1ccc(-n2nc3cc(C)c(NC(=O)c4cccnc4)cc3n2)cc1`, the Tm shift relative to glycine control falls from 0% to -2.09%.

Compared with `NCCN1CCN2C(=O)CN(C(=O)c3ccccc3)CC12` (configuration not stated), `O=C(COC(=O)C1CC2CCCC(C1)C2=O)NC(=O)c1ccccc1` (configuration not stated) is higher in Tm shift relative to glycine control: -1.42% for the first, -1.22% for the second.

Going from `Cc1cc(F)ccc1NC(=S)NCCc1ccccc1` to `CC(=O)NC(Cc1c[nH]c2ccccc12)C(=O)NCCc1ccccc1` (configuration not stated), the Tm shift relative to glycine control rises from -1.3% to 1.08%.

Going from `Cn1c(N)c(C(=O)COC(=O)c2ccc3ccccc3c2)c(=O)n(C)c1=O` to `O=C(CCn1nnc2ccccc21)OCC(=O)c1ccc([N+](=O)[O-])cc1`, the Tm shift relative to glycine control rises from -3.76% to -0.44%.

First: CC(=O)Nc1cccc(Nc2nc(-c3cccs3)nc3ccccc23)c1
Second: Oc1ccc(-c2nnc(Nc3ccccc3)c3ccccc23)cc1
The Tm shift relative to glycine control of the first is higher: 1.63% for the first, -0.38% for the second.

Going from `COc1ccc(N2CCN(C(=O)CNC(=O)c3ccc(C(C)(C)C)cc3)CC2)cc1` to `COc1ccc(C(CNC(=O)c2ccc(S(=O)(=O)Nc3ccccc3C)cc2)N2CCOCC2)cc1` (configuration not stated), the Tm shift relative to glycine control falls from 3.46% to 2.35%.

Going from `CC(C)(C)c1cc2cccnc2n1Cc1ccccc1` to `c1ccc(COc2ccccc2CNCc2cccnc2)cc1`, the Tm shift relative to glycine control rises from -1.7% to -0.7%.

Compared with `COCCN1C(=O)N(c2ccc(Cl)cc2)C(=O)C1CC(=O)Nc1cc(OC)cc(OC)c1` (configuration not stated), `CCOc1ccc(NC(=O)CC2C(=O)N(c3ccccc3)C(=O)N2CCOC)cc1` (configuration not stated) is lower in Tm shift relative to glycine control: 0.08% for the first, -0.16% for the second.

First: CC(C)N1CCC(=NNc2ccc([N+](=O)[O-])cc2S(=O)(=O)N2CCOCC2)CC1
Second: CC(C)(C)C(=O)COC(=O)c1cc(S(=O)(=O)N2CCCCC2)ccc1N1CCOCC1
The Tm shift relative to glycine control of the first is higher: 0.15% for the first, -1.85% for the second.

Going from `O=C(CCNC(=O)c1ccc(Br)cc1)Nc1cccc(S(=O)(=O)N2CCCCC2)c1` to `Cc1ccc(S(=O)(=O)N2CCCCC2)cc1NC(=O)c1cccnc1`, the Tm shift relative to glycine control rises from -8.95% to -0.36%.

First: CCOC(=O)NN1C(=O)c2ccccc2NC1c1ccccc1O (configuration not stated)
Second: CC(C)NC(=O)c1ccccc1S(=O)c1ccccc1C#N (configuration not stated)
The Tm shift relative to glycine control of the first is higher: 1.62% for the first, -0.24% for the second.

Compared with `C=CCOc1c(CNn2cn[nH]c2=S)cccc1OC`, `COc1ccccc1CNS(=O)(=O)c1ccc2c(c1)NC(=O)CS2` is lower in Tm shift relative to glycine control: 1.48% for the first, 1.27% for the second.

First: Cc1cc(C)cc(NC(=O)c2cccc(NC(=O)C3C4CC5OC(=O)C3C5C4)c2)c1 (configuration not stated)
Second: Cc1cc(NS(=O)(=O)c2ccc(NC(=O)c3cccnc3)cc2)nc(C)n1
The Tm shift relative to glycine control of the first is higher: 3.21% for the first, -0.7% for the second.

Compared with `COC(=O)CNC(c1ccccc1Cl)c1cc(Br)ccc1NC(=O)CCN1CCOCC1` (configuration not stated), `O=C(NCCCN1CCOCC1)c1cn(-c2ccccc2)nc1-c1ccc(F)cc1` is higher in Tm shift relative to glycine control: -6.58% for the first, -0.58% for the second.

Going from `Cc1ccc(CNC(=O)c2cccc3c2C(=O)c2ccc(N4CCC(C)CC4)cc2S3(=O)=O)cc1` to `Cc1ccc(S(=O)(=O)N(c2cccc(C)c2)C2CCS(=O)(=O)C2)cc1` (configuration not stated), the Tm shift relative to glycine control falls from 0.32% to -3.26%.

Going from `NC(=O)C(Cc1ccccc1)NC(=O)C12CC3CC(CC(C3)C1)C2` (configuration not stated) to `O=C(CN1C2CCC1CC(NC(=O)C1CC1)C2)NCc1ccccc1` (configuration not stated), the Tm shift relative to glycine control falls from 1.38% to -0.34%.

Going from `CCOC(=O)c1c(C)oc2cc(Sc3ccccc3)c(O)c(O)c12` to `Cc1noc(C)c1S(=O)(=O)N(C)Cc1ccccc1`, the Tm shift relative to glycine control falls from 1.87% to -2.24%.

Compared with `COc1ccc(CCN2CC(C(=O)OCC(=O)NCc3ccccc3Cl)CC2=O)cc1OC` (configuration not stated), `COc1ccc(CCNC(=O)COC(=O)Cc2cc(OC)c(OC)c(OC)c2)cc1` is lower in Tm shift relative to glycine control: -0.25% for the first, -0.75% for the second.

Compared with `COc1ccc(C(CNC(=O)c2cccnc2SC)N2CCOCC2)cc1` (configuration not stated), `COc1ccc(C(CNC(=O)c2cccc(NS(=O)(=O)c3ccc(C)c(F)c3)c2)N2CCCC2)cc1` (configuration not stated) is lower in Tm shift relative to glycine control: -0.34% for the first, -1.75% for the second.

Going from `O=C(NCCCN1CCOCC1)c1cc2c(s1)CCC2` to `CC1(C)Cc2c(sc(NC(=O)C(=O)N3CCOCC3)c2C#N)CO1`, the Tm shift relative to glycine control rises from 1.5% to 2.25%.

First: CCNC(=O)CCc1nc(-c2ccc(C(C)(C)C)cc2)no1
Second: COc1ccc(CCNC(=O)COC(=O)Cc2ccccc2F)cc1
The Tm shift relative to glycine control of the first is higher: 2.39% for the first, 1.52% for the second.

First: COCCN(CCOC)S(=O)(=O)NC[C@H]1O[C@@H](n2cnc3c(N)ncnc32)[C@H](O)[C@@H]1O
Second: CCOC(=O)CCCCCC(=O)Nc1ccc2c(c1)CC(=O)N([C@@H](C)CO)C[C@H](C)[C@@H](CN(C)Cc1ccccc1)O2
The Tm shift relative to glycine control of the first is lower: -2.01% for the first, 0.56% for the second.

First: CN(NS(=O)(=O)c1cccs1)c1ncc(C(F)(F)F)cc1Cl
Second: FC(F)(F)c1cccc(-c2cc3ccccc3nc2N2CCCC2)c1
The Tm shift relative to glycine control of the first is lower: -0.95% for the first, -0.24% for the second.

First: O=C(/C=C/c1ccc([N+](=O)[O-])o1)NNC(=O)c1ccc(F)cc1
Second: Cc1ccc(C(=O)NNC(=O)c2ccc3c(c2)OCCO3)cc1
The Tm shift relative to glycine control of the first is lower: -1.3% for the first, 1.65% for the second.

Compared with `O=C(Nc1ccc(Cl)cn1)c1ccc2c(c1)OCCO2`, `CC(=NNC(=O)c1ccc2nc[nH]c2c1)c1ccc(Br)cc1` is lower in Tm shift relative to glycine control: -0.17% for the first, -13% for the second.

Compared with `O=S(=O)(c1cccc(Cn2nnc(-c3ccc(F)cc3)n2)c1)N1CCOCC1`, `Cc1ccc(C2CC(c3cccc(NS(C)(=O)=O)c3)=NN2S(C)(=O)=O)cc1` (configuration not stated) is lower in Tm shift relative to glycine control: 0.18% for the first, -1.41% for the second.

Going from `COc1ccc(S(=O)(=O)N(C)C[C@H]2Oc3c(NC(=O)Nc4ccc5c(c4)OCO5)cccc3C(=O)N([C@H](C)CO)C[C@@H]2C)cc1` to `COc1ccc(NC(=O)N2CCCC2C(=O)NCc2ccccc2Cl)cc1` (configuration not stated), the Tm shift relative to glycine control rises from -34% to -2.42%.

Compared with `CC(=O)NC(=S)Nc1ccc(NC(=O)c2cccnc2)cc1`, `CCOC(=O)c1ccc(NC(=O)c2cccnc2)cc1` is lower in Tm shift relative to glycine control: 2.02% for the first, 0.68% for the second.

First: COc1ccc(Cl)cc1C=CC=Nc1ccc(S(N)(=O)=O)cc1
Second: O=[N+]([O-])c1ccc(N=NNc2ccc([N+](=O)[O-])cc2)cc1
The Tm shift relative to glycine control of the first is lower: -9.77% for the first, 4.69% for the second.

Going from `O=C(NN=Cc1ccccc1)c1ccccc1` to `Cc1nc2ccc(C(=O)N/N=C/c3ccc(O)cc3)cc2[nH]1`, the Tm shift relative to glycine control falls from 3.44% to -4.58%.

Going from `CSc1ccc(/C=N\NC(=O)CC(=O)NC(C)C)cc1` to `O=C(CNC(=O)c1cccs1)N/N=C/c1cccc(Br)c1`, the Tm shift relative to glycine control rises from -7.31% to -2.08%.

First: COCC(C)n1c(SCC(=O)NC2CCCCC2C)nc2ccccc2c1=O (configuration not stated)
Second: CCOn1c(SC(C)C)nc2ccccc2c1=O
The Tm shift relative to glycine control of the first is lower: -0.26% for the first, -0.18% for the second.

Compared with `COc1ccc(NCc2nnc(SCc3ccccc3)n2-c2ccc(OC)cc2)cc1`, `COc1ccc(C(C(=O)NCC2CCCO2)N(C(=O)Cn2nnc3ccccc32)c2ccc(NC(C)=O)cc2)cc1OC` (configuration not stated) is higher in Tm shift relative to glycine control: -0.87% for the first, 1.93% for the second.

Compared with `CCc1nonc1NC(=O)c1oc2ccc(Cl)cc2c1C`, `Cc1c(C(=O)NNC(=O)c2ccncc2)oc2ccccc12` is higher in Tm shift relative to glycine control: -0.44% for the first, 2.4% for the second.

Going from `NC(=S)c1ccc(C(N)=S)o1` to `OC(CNCC1CCCO1)Cn1c2ccc(Br)cc2c2cc(Br)ccc21` (configuration not stated), the Tm shift relative to glycine control falls from 9.83% to -15.9%.

First: O=C1/C(=C\c2ccc([N+](=O)[O-])cc2)CS(=O)(=O)C/C1=C/c1ccc([N+](=O)[O-])cc1
Second: CC(C)c1ccc(C=NNc2ccc([N+](=O)[O-])cn2)cc1
The Tm shift relative to glycine control of the first is lower: -9.77% for the first, -2.51% for the second.

For `O=[N+]([O-])c1cccc(/C=N/Nc2ncc(Br)cn2)c1`, the Tm shift relative to glycine control was -2.79%.

For `C=C1c2cccc(OC)c2O[C@H](C(=O)OCC)[C@@H]1CCCCCC`, the Tm shift relative to glycine control was 19.5% (active).
`Cc1cccc(-c2nc(Nc3ccc(O)cc3)c3ccccc3n2)c1` was tested, and the Tm shift relative to glycine control was 44.7% (active).
For `COC(=O)CN1C(=S)N(c2ccccc2)C(=O)C1CC(=O)Nc1ccc(Cl)cc1` (configuration not stated), the Tm shift relative to glycine control was 28.7% (active).
`Cc1ccc(S(=O)(=O)N2CCCCC2)cc1NC(=O)CCNC(=O)c1ccccc1` was tested, and the Tm shift relative to glycine control was 10.2% (active).
For `COc1ccc(C(CNC(=O)c2cccc(S(=O)(=O)Nc3ccccc3Cl)c2)N2CCOCC2)cc1` (configuration not stated), the Tm shift relative to glycine control was 15.6% (active).
In the case of `COc1ccc(C(CNC(=O)c2cc3c(s2)CCCC3)N2CCOCC2)cc1` (configuration not stated), the Tm shift relative to glycine control is reported as 53.2% (active).
With `O=C(N/N=C/c1ccc([N+](=O)[O-])o1)c1cn(-c2ccccc2)nc1-c1ccc(F)cc1` the Tm shift relative to glycine control was 57.3% (active).
`Cc1nc(NC(=O)c2ccc3c(c2)OCCO3)ccc1Br` was tested, and the Tm shift relative to glycine control was 11.1% (active).
With `Cc1ccc2nc(-c3ccc(NC(=O)c4cccnc4)cc3)oc2c1` the Tm shift relative to glycine control was 24% (active).
In the case of `Cc1cc2nc(-c3ccc(NC(=O)c4cccnc4)cc3)oc2cc1C`, the Tm shift relative to glycine control is reported as 24.6% (active).
For `CSc1ccc(/C=N/NC(=O)c2cccc(Cl)c2)cc1`, the Tm shift relative to glycine control was 19.1% (active).
In the case of `O=C(N/N=C/c1ccc(Cl)c(Cl)c1)c1ccc2nc[nH]c2c1`, the Tm shift relative to glycine control is reported as 27.4% (active).
With `CCOC(=O)C(C)Sc1nc2ccccc2c(=O)n1CC1CCCCC1` (configuration not stated) the Tm shift relative to glycine control was 15.7% (active).
For `COc1ccc(CCNC(=O)COC(=O)Cc2cccc(F)c2)cc1`, the Tm shift relative to glycine control was 15.5% (active).
With `O=C(NC(Cc1c[nH]c2ccccc12)C(=O)N/N=C/c1ccc(Br)cc1)c1cccs1` (configuration not stated) the Tm shift relative to glycine control was 19.7% (active).
For `O=[N+]([O-])c1ccc(N/N=C/c2ccccc2)cc1`, the Tm shift relative to glycine control was 29.2% (active).
In the case of `O=[N+]([O-])c1ccc(C=NN=Cc2ccc([N+](=O)[O-])cc2)cc1`, the Tm shift relative to glycine control is reported as 12.6% (active).
